# M1 PAM parental = nonselective activator or artifact in parental CHO-K1 calcium assay | ATP EC20, Fluo-8 calcium fluorescence; 0% at ATP EC20, 100% at ATP max | activation, % at 3 µM | 0.02% of 360,000 active | AID 602247;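 active = activation above the run cutoff, the mean activation of all test compounds plus 3 SD, cut at about 40% in these data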;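 also: peak over basal fluorescence ratio in a 140 s read after ATP addition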
# M1 ag parental = nonselective activator or artifact in parental CHO-K1 cells. activation, % at 3 µM. AID 602248. Fluo-8 calcium fluorescence; scaled to maximal ATP response, vehicle zero. 0.48% of 360,000 active; in the data active = activation above about 15%;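 also: untransfected CHO-K1 host cells lacking M1 receptor as counterscreen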
# CHRM1 antagonist = human CHRM1 antagonism | inhibition, % at 3 µM | CHO-K1 hM1, Fluo-8 calcium fluorescence, ACh EC80 antagonist | P11229 | AID 588852 | 1.3% of 360,000 active;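 active = percent inhibition above its own plate's cutoff, namely the mean of that plate's compound wells plus 3 SD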;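 also: peak over basal fluorescence ratio during 140 s after agonist addition; 0% = ACh EC80 plus DMSO and 100% = DMSO alone without agonist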
# Target sequence (P11229 whole entry, looked up): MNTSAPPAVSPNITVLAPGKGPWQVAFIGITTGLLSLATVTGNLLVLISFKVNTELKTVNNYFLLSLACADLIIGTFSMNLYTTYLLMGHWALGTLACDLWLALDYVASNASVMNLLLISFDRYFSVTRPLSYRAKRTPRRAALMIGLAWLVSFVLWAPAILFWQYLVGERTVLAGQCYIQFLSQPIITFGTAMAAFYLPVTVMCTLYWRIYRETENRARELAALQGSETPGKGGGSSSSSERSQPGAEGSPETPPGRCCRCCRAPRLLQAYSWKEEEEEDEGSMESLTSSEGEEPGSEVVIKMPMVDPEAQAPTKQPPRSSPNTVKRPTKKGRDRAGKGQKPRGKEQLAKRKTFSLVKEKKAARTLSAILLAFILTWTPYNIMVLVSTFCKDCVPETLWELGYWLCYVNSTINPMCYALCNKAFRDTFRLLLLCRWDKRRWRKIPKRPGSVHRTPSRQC
# M1 ag = activates human CHRM1 receptor; P11229; activation, % at 3 µM; CHO-K1 hM1, Fluo-8 calcium fluorescence, agonist mode; 0% DMSO, 100% acetylcholine EC100; 0.33% of 360,000 active;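 active = activation above the run's mean compound activation plus 3 SD, cut at about 16% in these data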;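 also: peak over basal fluorescence ratio within a 140 s kinetic read after compound addition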
# CHRM1 PAM = human CHRM1 positive allosteric modulation; P11229; CHO-K1 hM1, Fluo-8 calcium fluorescence, ACh EC20; 0% = ACh EC20, 100% = maximal ACh; activation, % at 3 µM; 0.088% of 360,000 active; in the data active = activation above about 19%, passing the limit was not always enough
# CHO-K1 Ca antag = counter-screen for M1 antagonists: effect in parental CHO-K1 cells | AID 602250 | ATP-induced calcium, Fluo-8 fluorescence | inhibition, % at 3 µM | 0.6% of 360,000 active;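 active = inhibition above a per-plate cutoff, the plate's mean sample inhibition plus 3 SD, cut at about 24% in these data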;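 also: 0% = DMSO plus EC80 ATP and 100% = DMSO alone without ATP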
# * hit, by the source's call; nt = not tested or not shown; ! = a repeat was not active. Shown are actives, neighbours in structure and some others; about 2.3% of the full set was active somewhere.
SMILES,M1 PAM parental,M1 ag parental,CHRM1 antagonist,M1 ag,CHRM1 PAM,CHO-K1 Ca antag
CCc1nc2c(OCC3CCCCC3)cccn2c1N(C)C(=O)c1ccc(C)cc1,1.2,-0.7,-7.9,-8.5,-6.1,-19.0
O=C(Nc1ccc(Cl)cc1)N(CCCN1CCOCC1)Cc1cccs1,-4.0,1.5,4.8,-9.0,-12.0,3.5
O=C1CCCC2=C1C1(CCCC1)N=C(Nc1nc3cc(-c4ccccc4)ccc3o1)N2,8.8,-0.1,0.4,-3.5,-7.6,8.0
CC(=O)NC1C(=O)Nc2c1cccc2C(F)(F)F (stereo not given),15.2,0.7,-2.8,-3.4,1.8,-20.3
CC1(c2ccc(OC(F)F)cc2)NC(=O)N(CC(=O)Nc2ccc(Cl)cc2F)C1=O (stereo not given),-4.3,12.0,23.9,16.6*,2.8,2.8
Cc1cc(=O)oc2c(CN3CCCC3)c(O)c(Cl)cc12,1.1,0.4,-6.0,-4.1,5.9,-4.9
COc1ccc(C(CNc2ccc(S(=O)(=O)N3CCCC3)cc2[N+](=O)[O-])N2CCCC2)cc1 (stereo not given),11.4,1.9,74.7*,-9.9,-28.2,6.1
Cc1ccc(O)c(NC(=S)NC(=O)Cc2ccc(Cl)cc2)c1,-20.5,57.6*,97.1*,79.4*,-26.3,90.2*
COc1ccc(NC(=O)Nc2ccc3c(c2)N(C)C(=O)CS3)cc1OC,-6.0,4.3,-8.1,1.6,-3.9,-6.3
COc1ccc(CNC(=O)COC(=O)C2CCC(C(C)(C)C)CC2)cc1 (stereo not given),20.8,4.5,-7.7,-2.8,-0.3,-22.0
O=C(CCc1nc(-c2ccccc2Cl)no1)NC1CCCCC1,6.3,4.0,-7.9,-0.2,2.5,-13.5
O=C(CN1CCN(c2ccccc2O)CC1)NC(c1ccccc1)c1ccccc1,10.2,0.1,-3.5,-6.1,6.1,-2.6
CCC(=O)Nc1ccc(NC(=S)NC(=O)/C=C/c2ccco2)cc1,17.1,0.6,-18.4,-1.7,14.2,-1.2
Cc1ccc(/C=N/NC(=O)c2ccccc2OCc2ccc(F)cc2)o1,42.8*,5.5,-15.2,-2.6,16.9,-19.1
CN1CCC(C2(O)c3ccccc3CCc3ccccc32)CC1,12.1,0.3,57.4*,-9.2,-23.0,-1.7
CCOc1ccc(-c2c(=O)n(OCc3ccc([N+](=O)[O-])cc3)c3ccccc3[n+]2[O-])c(OCC)c1,13.8,19.6*,-7.5,6.7,9.2,4.6
CC(C)CCC(C)NC(=O)CN1C(=O)NC(C)(c2ccc3ccccc3c2)C1=O (stereo not given),-3.7,1.8,-5.1,24.6*,13.0,-1.7
CCN(CC(=O)Nc1ccc(OC)cc1)CC(=O)N1CC(=O)Nc2ccccc21,13.5,0.0,-3.7,-4.8,5.2,-22.9
CN(C)C(CNC(=O)CCc1nc2sc3c(c2c(=O)[nH]1)CCCC3)c1ccccc1 (stereo not given),-8.0,0.7,-0.4,-0.4,1.2,-13.8
Clc1cccc2c1Sc1ccccc1CC2N1CCNCC1 (stereo not given),15.2,5.8,87.9*,-9.3,-26.1,6.0
CC(OC(=O)CCCOc1ccccc1)C(=O)NC(N)=O (stereo not given),-5.4,0.1,4.7,-2.2,-5.6,28.4*
O=C(NC1CC2CCCC(C1)N2Cc1ccccc1)c1cccc(F)c1 (stereo not given),-8.3,0.0,49.5*,-9.0,-24.9,-9.6
COCc1cc(=O)[nH]c(-c2ccccc2OC(F)(F)F)n1,19.4,1.0,-16.0,-4.3,9.5,-6.6
O=C(Cn1nc(-c2ccc(Cl)cc2)c2ccccc2c1=O)NN1CCOCC1,11.4,-0.4,-25.2,-5.5,13.0,-10.8
CCOC(=O)C1CCN(Cc2ccc(OCc3ccccc3)cc2)CC1,18.7,1.9,49.3*,-7.8,-29.2,-6.6
SMILES,M1 PAM parental,M1 ag parental,CHRM1 antagonist,M1 ag,CHRM1 PAM,CHO-K1 Ca antag
COCCn1c2nc(=O)n(-c3ccccc3)c(=O)c-2nc2ccccc21,7.6,72.7*,18.3,56.3*,-21.9,9.7
CCN1/C(=C/C(C)=C/c2sc3ccccc3[n+]2CC)Sc2ccccc21,-8.0,19.9*!,47.6*,11.2,-23.6,34.3*
CN(C)S(=O)(=O)c1ccc(C(=O)Nc2nc(-c3cc4ccccc4o3)cs2)cc1,1.6,4.2,23.9*,0.8,-12.2,9.7
CCCc1nnc(NC(=O)Cn2c(=O)oc3ccccc32)s1,19.7,3.3,-2.0,2.0,5.8,-10.1
O=C(COc1ccccc1Cl)NNC(=O)c1ccc2nc[nH]c2c1,-3.9,0.3,2.0,-1.6,0.8,-4.9
CCn1c(SCC(=O)Nc2nccc(C)n2)nc2ccccc21,15.8,1.1,-23.5,-2.8,12.7,-16.3
COc1ccc(NS(=O)(=O)c2ccc(N3CCCCC3)c(N)c2)cc1,-2.9,13.3,35.7*,-0.6,-12.9,9.1
COc1ccccc1CCN1CCCC(CN(C)C(=O)c2ccco2)C1 (stereo not given),12.8,0.3,33.8,-6.0,-17.5,-13.2
Cc1ccc(N2C(=O)c3cccc(Oc4ccc(Cl)cc4)c3C2=O)c(C)c1,7.2,0.4,-0.7,-1.1,-1.8,-12.1
CCN(CC)CCNC(=O)c1ccc(NC(=O)c2cccc(S(=O)(=O)N3CCc4ccccc43)c2)cc1,4.5,5.5,100.2*,-7.3,-26.2,7.8
COCCCN1CCN(C2Cc3ccccc3Sc3ccc(Cl)cc32)CC1 (stereo not given),21.0,7.5,47.5*,-6.0,-23.2,0.1
COc1ccccc1/C=C/C(=O)NC(=S)NCC1CCCO1 (stereo not given),3.9,4.9,35.5*,-2.7,-12.4,2.0
CC1(C)OC(=O)C2=C(C[C@@H](C3CCCC3)O[C@H]2CCc2cccc(Cl)c2)O1,6.7,0.1,nt,nt,nt,-13.0
NC(=O)C1(Nc2ccc(-c3ccc(Br)cc3)cc2)CCCC1,17.7,0.1,-10.9,-1.4,6.1,-18.0
Cc1c2cnn(CC(=O)NC3CCCC3)c(=O)c2c(C)n1Cc1ccccc1,-12.2,3.6,-7.4,22.9*,9.3,-3.9
O=C(COc1ccc(S(=O)(=O)NC2CCCCC2)cc1)N1CCN(c2cccc(Cl)c2)CC1,2.3,5.3,26.4*,-4.7,-18.3,10.7
Cc1ccc(-c2onc3ccc(C(=O)O)cc23)cc1,7.4,18.9*,-1.4,9.6,2.2,2.7
Cc1ccc(NC(=O)c2ncn(CCCNCCCc3ccccc3)n2)cc1C,22.0,1.9,-4.9,17.7*,1.4,-17.4
CCOc1cccc(/C=C(\C#N)C(=O)NC2CC2)c1,-9.6,0.8,1.3,-3.8,2.9,-1.8
CCCc1nc2oc3c(Cl)ncnc3c2c2c1CCCC2,18.6,-0.3,52.5*,-6.8,-24.2,-6.2
